An excerpt weighted towards active compounds, which were near 13% of everything screened.
Cycloheximide cs – counter-screen hit for Shiga toxin inhibitors, cycloheximide. AID 2314. max response, %. cell reporter, cycloheximide protein synthesis inhibition counterscreen. 300,000 compounds, 12% hits; in the data active means max response mostly above about 13%, no sharp cut-off; inactive means mostly below about 14%; further: read at 38.3 µM for the half of the compounds with a filed dose; 0% is about no effect
FMDV inh – foot and mouth disease virus antiviral activity. FMDV antiviral cell-based qHTS. Potency, µM (series often up to 57.9 µM), for inactives: at the highest dose activity change, negative = inhibition, usual class: inhibitors. 410,000 compounds, 1.2% hits. AID 1159524; calls by dose curve; tested in HEK293T cells; further: read-out not given here; potency means the concentration at half of the fitted maximal effect; on the % scale 0 is the no-effect control and ±100 the full control effect; nearly all actives have a fitted effect of over 45% in size
MARV entry inh – Marburg virus entry inhibition. Potency, µM (series often up to 37.8 µM), for the others: top-dose activity change, negative = inhibition, actives largely listed as inhibitors. 300,000 compounds, 1.8% hits. Marburg virus pseudotyped entry inhibition, cell reporter; calls by dose curve; tested in HEK293 cells; further: potency means the concentration at half of the fitted maximal effect; on the % scale 0 is the no-effect control and ±100 the full control effect
HCV inh – HCV inhibition; Huh7.5.1 HCVcc-Cre infection, luciferase reporter, 44 h; Potency, µM (doses to about 41.8 µM), for inactives: top-dose activity change, negative = inhibition, actives largely listed as inhibitors; 340,000 compounds, 3.4% hits; active means well fitted inhibition curve with a large enough effect; inconclusive means small, poorly fitted or top-dose-only effect, or another doubt; inactive means no such curve, though single readings can be large or run the other way; further: potency means the concentration at half of the fitted maximal effect; on the % scale 0 is the no-effect control and ±100 the full control effect
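After 44 h co-culture of compound, cells and HCVcc-Cre (~0.5 moi), substrate is added for 15 min at room temperature and luciferase measured over 15 sec. Cells were seeded at 1,000/well and pre-cultured 4 h.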
Shiga toxin inh – blocks Shiga toxin action in Vero cells. Vero cells, Shiga toxin protein synthesis inhibition reporter. inhibition, % at 38.7 µM. 290,000 compounds, 9.2% hits. AID 2315; in the data active means inhibition mostly above about 28%, no sharp cut-off; inactive means mostly below about 43%; further: 0% is about no effect
Lassa entry inh – Lassa virus entry inhibition. Potency, µM (doses to about 37.9 µM), for the others: top-dose activity change, negative = inhibition, hits mostly inhibitors. AID 540256. Lassa virus pseudotype entry inhibition, cell reporter. 300,000 compounds, 1.2% hits; calls by dose curve; tested in HEK293 cells; further: potency means the concentration at half of the fitted maximal effect; on the % scale 0 is the no-effect control and ±100 the full control effect; nearly all actives have a fitted effect of over 50% in size
Numbers without * were called inactive; u = inconclusive; x = no result shown; + = active, no number; [ ] = dose if it differs, or a comment.

SMILES	Cycloheximide cs	FMDV inh	MARV entry inh	HCV inh	Shiga toxin inh	Lassa entry inh
O=C(Cc1ccc(Br)cc1)Nc1cccc(Cl)c1	20.6*	-5.1%	7.2%[46.1 µM]	-1.0%	21.6	-15.0%[46.1 µM]
COc1ccc(C(=O)Nc2oc(-c3ccccc3)c(-c3ccccc3)c2C#N)cc1	-2.6	-17.7%	u	10µM*	-6.9	u
Cc1ccc(NC(=S)Nc2ccc(S(=O)(=O)N3CCOCC3)cc2)cc1S(=O)(=O)N1CCOCC1	-2.7	-6.4%	-0.8%[46.1 µM]	-76.1%	-1.6	11.2µM*
CSc1ccc(C2N=C(c3ccccc3)NO2)cc1 (centres undefined)	40.6*	22.5%	u	-24.1%	114.1*	5.6%[46.1 µM]
Cc1ccc(OCc2cc(C(=O)N3CCc4sccc4C3)no2)cc1C	17.3	-4.9%	0.7%	9.1%	13.9	u
O=C(c1ccc2c(=O)n3c(nc2c1)CCCCC3)N1CCN(C(c2ccccc2)c2ccccc2)CC1	-2.2	-20.9%	u	u	-2.3	16.4µM*
O=C(Nc1c(F)cc(F)cc1Br)c1cc(-c2ccccc2)on1	15.9*	30.8%	x	u	x	x
COc1nc(N)nc(NC(=O)c2cccs2)c1N=O	x	u	-16.8%[46.1 µM]	-4.7%	x	10.4%
Cc1cccc(NC(=O)CCCc2ccccc2)c1C	23.3*	22.9%	u	3.2%	32.4*	25.5%[46.1 µM]
CCN(CC)C(=O)c1ccc(/C=C/c2c[nH]c3ccccc23)[n+](C)c1	7.4	-21.5%	19.4%	29.3%	-15.8	8.5%
C/C(=N\NC(=O)c1c(Cl)cnn1C)c1cccc(NC(=O)C(C)C)c1	1.1	-17.2%	-33.4%	1.4%	-4.5	-0.6%
COc1ccccc1/C=N/NC(=O)c1ccc2c(c1)OCO2	23.7*	1.1%	3.6%	-4.8%	81.3*	7.7%
Cc1ccccc1Cn1ccc(NC(=O)c2cc3ncc(Br)cn3n2)n1	-1.3	-11.9%	x	6.0%	-6.4	x
CCn1cc(C(=O)NCc2ccccn2)c(=O)c2cc(F)c(N3CCN(C)CC3)cc21	-7.4	11.3%	-14.7%	-5.5%	-17.6	-5.7%
CCOC(=O)c1nc(-c2ccccc2)oc1N(C)C	16.5*	-0.7%	-1.6%	-17.9%	-6.4	2.9%
COc1cc(-c2ncc3ccccn23)cc(OC)c1OC	-1.4	-17.2%	-12.4%	-5.0%	-9.8	u
O=C(/C=C/c1ccccc1)Nc1cc(C(=O)O)cc(C(=O)O)c1	0.8	-10.8%	x	5.1%	-14.4	x
CN1CCN(c2nc(-c3ccccc3)c3cc(Cl)ccc3n2)CC1	4.2	-1.9%	-18.9%	-13.3%	-11.8	7.2%
CC(C)N(CC(=O)Nc1ccc(Cl)cc1C(F)(F)F)C(=O)CCl	20.9*	15.8µM*	10µM*	3.98µM*	20.6	u
CC(=O)Nc1ccc(OC(=O)c2cccs2)cc1	33.6*	67.0%	-1.1%	4.2%	70.9*	12.5%
Cc1ccc(NC(=O)CSc2nn(-c3ccccc3)c(=S)s2)cc1S(=O)(=O)N(C)C	9.6	u	7.31µM*	u	15.2	u
CCC(=O)Nc1ccc2c(c1)Cc1cc(NC(=O)CC)ccc1-2	-3.3	9.9%	x	-14.4%	-9.4	x
COc1ccc(C(=O)COC(=O)c2cccnc2SC)cc1	30.3*	47.2%	-18.2%[46.1 µM]	-10.1%	48.1	25.1%
O=C(/C=C/c1ccccc1)NCc1ccc2c(c1)OCO2	22.1*	24.2%	7.4%[46.1 µM]	-29.6%	34.3	-20.6%[46.1 µM]
C=CCn1c(NCc2ccc3c(c2)OCO3)nc2ccccc21	33.0*	-3.7%	21.3%	u	+	15.1%
SMILES	Cycloheximide cs	FMDV inh	MARV entry inh	HCV inh	Shiga toxin inh	Lassa entry inh
Cc1ccc(Cn2ccc(NC(=O)c3nn(C)cc3Cl)n2)cc1	38.5*	28.6%	6.0%[46.1 µM]	10.8%	91.6*	13.5%
COC(=O)C1=Nc2ccccc2/C1=C\c1c(O)n(-c2ccc(OC)cc2)c(=O)[nH]c1=O	4.2	-18.5%	-17.8%	-18.7%	-18.2	-1.5%
COC(=O)c1sc(C(F)(F)F)c(-c2ccccc2)c1S(=O)(=O)NC(C)(C)C	6.4	-38.3%	x	11.0%	-4.5	x
CCC1=Nc2cc(C(=O)NC3CCCC3)ccc2Sc2ccc(Cl)cc21	x	-22.9%	u	x	x	u
Cc1ccc(Cn2cc(CCC(=O)NCc3ccccc3F)c3ccccc32)cc1	x	-7.0%	x	x	x	u
Cc1nc(CSc2ccc(Cl)cc2)cc(N2CC(C)OC(C)C2)n1 (centres undefined)	6.4	-14.5%	u	-3.1%	0.8	u
